In PubChem BioAssay AID1159580 (chemical genetic matrix, 2015):
Hit rate of the full screen: of about 5,500 compounds, about 2,000 (36%) were called active. Roughly 18% stayed inconclusive and do not appear here. Cut-off read from the data, not from the text of the source: active = normalized growth mostly below about 0.91 (no sharp cut-off); inconclusive = no clear call, values can overlap the other calls; inactive = mostly above about 0.92. The list shows a part of the results.

Experiment: chemical genetic growth profiling, strain panel (AID 1159580);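 note: tested at 20 µM; growth read once vehicle control cultures reached saturation at 30 °C; 1 = growth at the plate median or of vehicle wells; lower values mean less growth of the strain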
Settings: growth OD

Measured: normalized growth

O=C1OC(c2ccc(O)cc2)(c2ccc(O)cc2)c2ccccc21
active: S. cerevisiae deletion strains, locus YLR418C, strain cdc73, stronger effect = lower value 0.835
inactive: S. cerevisiae deletion strains, locus YJR043C, strain POL32, stronger effect = lower value 0.991 | S. cerevisiae deletion strains, locus YJR066W, strain TOR1, stronger effect = lower value 0.937 | S. cerevisiae deletion strains, locus YKL009W, strain mrt4, stronger effect = lower value 0.979 | S. cerevisiae deletion strains, locus YKL068W, stronger effect = lower value 0.991 | S. cerevisiae deletion strains, locus YKL085W, strain MDH1 (second series), stronger effect = lower value 0.975 | S. cerevisiae deletion strains, locus YKL085W, strain MDH1, stronger effect = lower value 0.975 | S. cerevisiae deletion strains, locus YKL160W, strain elf1, stronger effect = lower value 0.97 | S. cerevisiae deletion strains, locus YKL190W, strain CNB1, stronger effect = lower value 0.994 | S. cerevisiae deletion strains, locus YKR001C, strain vps1, stronger effect = lower value 0.993 | S. cerevisiae deletion strains, locus YKR091W, strain srl3, stronger effect = lower value 0.989 | S. cerevisiae deletion strains, locus YLL001W, strain dnm1, stronger effect = lower value 0.964 | S. cerevisiae deletion strains, locus YLL026W, stronger effect = lower value 0.973 | S. cerevisiae deletion strains, locus YLL041C, strain sdh2, stronger effect = lower value 0.979 | S. cerevisiae deletion strains, locus YLR027C, strain aat2, stronger effect = lower value 0.983 | S. cerevisiae deletion strains, locus YLR039C, strain RIC1, stronger effect = lower value 0.96 | S. cerevisiae deletion strains, locus YLR058C, strain SHM2, stronger effect = lower value 0.995 | S. cerevisiae deletion strains, locus YLR102C, strain apc9, stronger effect = lower value 0.978 | S. cerevisiae deletion strains, locus YLR113W, strain HOG1, stronger effect = lower value 0.974 | S. cerevisiae deletion strains, locus YLR221C, strain rsa3, stronger effect = lower value 1.01 | S. cerevisiae deletion strains, locus YLR258W, strain gsy2, stronger effect = lower value 0.973 | S. cerevisiae deletion strains, locus YLR262C, strain YPT6 (second series), stronger effect = lower value 0.995 | S. cerevisiae deletion strains, locus YLR262C, strain YPT6, stronger effect = lower value 0.946 | S. cerevisiae deletion strains, locus YLR268W, strain sec22, stronger effect = lower value 0.916 | S. cerevisiae deletion strains, locus YLR320W, strain mms22, stronger effect = lower value 1 | S. cerevisiae deletion strains, locus YLR330W, strain CHS5, stronger effect = lower value 0.982 | S. cerevisiae deletion strains, locus YLR342W, strain FKS1 (second series), stronger effect = lower value 0.998 | S. cerevisiae deletion strains, locus YLR342W, strain FKS1, stronger effect = lower value 0.994 | S. cerevisiae deletion strains, locus YLR357W, strain rsc2, stronger effect = lower value 0.949 | S. cerevisiae deletion strains, locus YLR370C, strain arc18, stronger effect = lower value 0.989 | S. cerevisiae deletion strains, locus YLR371W, strain rom2, stronger effect = lower value 0.948 | S. cerevisiae deletion strains, locus YLR384C, strain iki3, stronger effect = lower value 0.981 | S. cerevisiae deletion strains, locus YML016C, strain PPZ1, stronger effect = lower value 1 | S. cerevisiae deletion strains, locus YML032C, strain rad52, stronger effect = lower value 0.956 | S. cerevisiae deletion strains, locus YML120C, strain ndi1, stronger effect = lower value 0.977 | S. cerevisiae deletion strains, locus YML124C, strain tub3, stronger effect = lower value 0.978 | S. cerevisiae deletion strains, locus YMR058W, strain fet3, stronger effect = lower value 0.966 | S. cerevisiae deletion strains, locus YMR078C, strain ctf18, stronger effect = lower value 0.968 | S. cerevisiae deletion strains, locus YMR125W, strain sto1, stronger effect = lower value 0.962 | S. cerevisiae deletion strains, locus YMR129W, stronger effect = lower value 0.987 | S. cerevisiae deletion strains, locus YMR205C, strain PFK2, stronger effect = lower value 0.971 | S. cerevisiae deletion strains, locus YMR223W, strain ubp8, stronger effect = lower value 0.997 | S. cerevisiae deletion strains, locus YMR231W, strain pep5, stronger effect = lower value 0.992 | S. cerevisiae deletion strains, locus YMR307W, strain GAS1, stronger effect = lower value 0.909 | S. cerevisiae deletion strains, locus YNL067W, strain RPL9B, stronger effect = lower value 0.987 | S. cerevisiae deletion strains, locus YNL071W, strain lat1, stronger effect = lower value 0.95 | S. cerevisiae deletion strains, locus YNL153C, strain GIM3, stronger effect = lower value 1 | S. cerevisiae deletion strains, locus YNL183C, strain NPR1, stronger effect = lower value 0.956 | S. cerevisiae deletion strains, locus YNL209W, strain ssb2, stronger effect = lower value 0.99 | S. cerevisiae deletion strains, locus YNL233W, strain BNI4, stronger effect = lower value 0.981 | S. cerevisiae deletion strains, locus YNL250W, strain rad50, stronger effect = lower value 0.99 | S. cerevisiae deletion strains, locus YNL271C, strain bni1, stronger effect = lower value 0.988 | S. cerevisiae deletion strains, locus YNL298W, strain CLA4, stronger effect = lower value 0.99 | S. cerevisiae deletion strains, locus YNL307C, strain MCK1, stronger effect = lower value 0.937 | S. cerevisiae deletion strains, locus YNL322C, strain KRE1 (second series), stronger effect = lower value 0.991 | S. cerevisiae deletion strains, locus YNL322C, strain KRE1, stronger effect = lower value 0.994 | S. cerevisiae deletion strains, locus YNR049C, strain mso1, stronger effect = lower value 0.99 | S. cerevisiae deletion strains, locus YNR052C, strain pop2, stronger effect = lower value 0.969 | S. cerevisiae deletion strains, locus YOL006C, strain TOP1, stronger effect = lower value 0.952 | S. cerevisiae deletion strains, locus YOL012C, strain htz1 0.612 | S. cerevisiae deletion strains, locus YOL147C, strain pex11, stronger effect = lower value 0.981 | S. cerevisiae deletion strains, locus YOR001W, strain rrp6, stronger effect = lower value 0.973 | S. cerevisiae deletion strains, locus YOR061W, strain CKA2, stronger effect = lower value 1 | S. cerevisiae deletion strains, locus YOR069W, strain VPS5, stronger effect = lower value 0.988 | S. cerevisiae deletion strains, locus YOR070C, strain gyp1, stronger effect = lower value 0.991 | S. cerevisiae deletion strains, locus YOR080W, strain dia2, stronger effect = lower value 0.981 | S. cerevisiae deletion strains, locus YOR083W, strain WHI5, stronger effect = lower value 0.983 | S. cerevisiae deletion strains, locus YOR106W, strain vam3, stronger effect = lower value 0.944 | S. cerevisiae deletion strains, locus YOR136W, strain idh2, stronger effect = lower value 0.983 | S. cerevisiae deletion strains, locus YOR144C, strain elg1, stronger effect = lower value 0.987 | S. cerevisiae deletion strains, locus YOR184W, strain ser1, stronger effect = lower value 0.939 | S. cerevisiae deletion strains, locus YOR231W, strain MKK1, stronger effect = lower value 0.974 | S. cerevisiae deletion strains, locus YOR265W, strain rbl2, stronger effect = lower value 0.995 | S. cerevisiae deletion strains, locus YOR270C, strain vph1, stronger effect = lower value 0.89 | S. cerevisiae deletion strains, locus YOR290C, strain snf2, stronger effect = lower value 0.965 | S. cerevisiae deletion strains, locus YOR316C, strain cot1, stronger effect = lower value 0.968 | S. cerevisiae deletion strains, locus YPL051W, strain arl3, stronger effect = lower value 1 | S. cerevisiae deletion strains, locus YPL078C, strain atp4, stronger effect = lower value 0.952 | S. cerevisiae deletion strains, locus YPL106C, strain sse1, stronger effect = lower value 1.01 | S. cerevisiae deletion strains, locus YPL240C, strain hsp82, stronger effect = lower value 0.982 | S. cerevisiae deletion strains, locus YPL241C, strain CIN2, stronger effect = lower value 0.989 | S. cerevisiae deletion strains, locus YPL256C, strain CLN2, stronger effect = lower value 0.965 | S. cerevisiae deletion strains, locus YPR119W, strain clb2, stronger effect = lower value 0.98 | S. cerevisiae deletion strains, locus YPR141C, strain kar3, stronger effect = lower value 0.998 | S. cerevisiae deletion strains, locus YPR163C, strain tif3, stronger effect = lower value 0.965 | S. cerevisiae deletion strains, locus YPR167C, strain met16, stronger effect = lower value 0.972 | S. cerevisiae deletion strains, strain wtn01, stronger effect = lower value 0.954 | S. cerevisiae strains, strain wild type, stronger effect = lower value 0.998
